Inconclusive results are not listed. Where a structure was tested more than once in an assay, its records may differ in their call. Activity calls are given as the source filed them. How the source made its calls: active means hit-call score of the fitted dose curve at least 0.9, where 1 is the maximum; inconclusive means response in the unintended direction; inactive means score below 0.9.
Columns and labels:
[1] = ACEA_ER_AUC_viability: ACEA Biosciences xCELLigence Real-Time Cell Analysis on Estrogen Receptor Agonism for Viability (AID 2283782);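 further: continuous compound exposure with impedance area under curve over 80 h; hit means loss of impedance signal meaning reduced cell growth or viability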
Procedure, shortened: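 T-47D; phenol red-free RPMI1640 + 10% CS-FBS; 8 conc., 1:4 serial, max 100 uM final, ≤0.5% DMSO; n = 2; continuous exposure; impedance monitored to 80 h post-dose; AUC vs DMSO.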

[2] = biological target: AR (gene 367) (UniProt P10275); test: ACEA_AR_agonist_80hr: ACEA Biosciences xCELLigence Real-Time Cell Analysis on Androgen Receptor Agonism for Proliferation (AID 2283783);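 further: hits increase impedance growth signal above DMSO baseline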
Chain of AR (gene 367) (P10275 whole entry, looked up): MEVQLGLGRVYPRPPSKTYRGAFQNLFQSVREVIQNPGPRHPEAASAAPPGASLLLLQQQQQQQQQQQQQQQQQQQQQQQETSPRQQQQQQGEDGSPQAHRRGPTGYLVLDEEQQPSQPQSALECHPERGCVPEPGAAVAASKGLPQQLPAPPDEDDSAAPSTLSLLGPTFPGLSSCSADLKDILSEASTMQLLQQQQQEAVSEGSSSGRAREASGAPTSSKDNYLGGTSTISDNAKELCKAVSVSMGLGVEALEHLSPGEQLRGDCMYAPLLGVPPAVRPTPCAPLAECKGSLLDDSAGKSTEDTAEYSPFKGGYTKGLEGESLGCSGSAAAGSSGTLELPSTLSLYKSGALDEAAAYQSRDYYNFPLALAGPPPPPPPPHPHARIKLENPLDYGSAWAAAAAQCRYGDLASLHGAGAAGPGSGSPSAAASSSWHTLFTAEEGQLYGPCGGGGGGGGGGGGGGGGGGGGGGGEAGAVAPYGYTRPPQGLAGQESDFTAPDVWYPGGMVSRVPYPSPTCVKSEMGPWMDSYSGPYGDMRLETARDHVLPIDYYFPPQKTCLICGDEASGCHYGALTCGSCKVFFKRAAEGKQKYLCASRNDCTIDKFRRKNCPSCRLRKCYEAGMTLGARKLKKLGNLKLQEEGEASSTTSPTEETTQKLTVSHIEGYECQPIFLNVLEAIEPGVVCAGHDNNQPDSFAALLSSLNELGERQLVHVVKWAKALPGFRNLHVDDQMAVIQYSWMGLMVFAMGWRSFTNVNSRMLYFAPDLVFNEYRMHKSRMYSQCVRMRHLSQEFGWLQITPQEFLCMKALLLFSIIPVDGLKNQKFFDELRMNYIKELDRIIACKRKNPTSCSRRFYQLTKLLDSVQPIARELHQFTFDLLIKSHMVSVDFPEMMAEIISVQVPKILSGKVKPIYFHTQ
Procedure, shortened: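 Androgen-driven proliferation in 22Rv1 cells is tracked as electrical impedance, taken 80 h after continuous exposure to compound (eight concentrations, 1:4 steps, maximum 100 uM final). Activity is fitted in the positive direction with DMSO as baseline.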

[3] = STM_H9_NormalizedViability: Cytotoxicity Assessment at 120 hours in the Stemina devTOX quickPredict H9 human embryonic stem cell (hESC)-based Assay (AID 2283784)
Procedure, shortened: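 Pluripotent H9 hESCs were exposed, with chemical and media replaced every 24 h. Viability was read by CellTiter-Fluor fluorescence, background-corrected and normalized to the 0.1% DMSO neutral control per plate. Loss of signal was fitted.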

[4] = biological target: AR (gene 367) (UniProt P10275); test: ACEA_AR_antagonist_80hr: ACEA Biosciences xCELLigence Real-Time Cell Analysis on Androgen Receptor Antagonism for Proliferation (AID 2283787);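 further: 22Rv1 human prostate cancer cells with growth followed by electrical impedance; hits lower the impedance growth signal relative to DMSO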
Procedure, shortened: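 Growth-kinetic antagonist readout in 22Rv1 cells, taken 80 h after continuous compound exposure. Activity fitted as signal loss relative to DMSO negative control.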

[5] = ATG_M_06_XSP1: Attagene TRANS-FACTORIAL Multi-Species (XSP1) HepG2 Assay for M06 Transcription Factor (Internal Marker) (AID 2283790)
Procedure, shortened: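 Transfected HepG2 multi-reporter system treated 24 h in the presence of 3 nM 6-alpha-fluorotestosterone. The M06 internal marker transcript was quantified by RT-PCR with capillary electrophoresis as a background control, and gain of signal was scored versus DMSO.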

[6] = ATG_M_61_XSP1: Attagene TRANS-FACTORIAL Multi-Species (XSP1) HepG2 Assay for M61 Transcription Factor (Internal Marker) (AID 2283797)
Procedure, shortened: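 HepG2 cells transiently transfected with multiplexed GAL4-driven reporter units, dosed 24 h with 3 nM 6-alpha-fluorotestosterone present. Reporter mRNA quantified by RT-PCR, 6-FAM labelling, HpaI digestion and capillary electrophoresis; internal-marker background control, gain of signal versus DMSO.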

[7] = biological target: frog Thyroid hormone Receptor alpha (TRa), thra-a (gene 397942) (UniProt P15204); test: ATG_frTRa_XSP1: Attagene TRANS-FACTORIAL Multi-Species (XSP1) HepG2 Assay for frog Thyroid hormone Receptor alpha (TRa) (AID 2283804)
Chain of frog Thyroid hormone Receptor alpha (TRa), thra-a (gene 397942) (P15204 whole entry, looked up, the tested form may be a part): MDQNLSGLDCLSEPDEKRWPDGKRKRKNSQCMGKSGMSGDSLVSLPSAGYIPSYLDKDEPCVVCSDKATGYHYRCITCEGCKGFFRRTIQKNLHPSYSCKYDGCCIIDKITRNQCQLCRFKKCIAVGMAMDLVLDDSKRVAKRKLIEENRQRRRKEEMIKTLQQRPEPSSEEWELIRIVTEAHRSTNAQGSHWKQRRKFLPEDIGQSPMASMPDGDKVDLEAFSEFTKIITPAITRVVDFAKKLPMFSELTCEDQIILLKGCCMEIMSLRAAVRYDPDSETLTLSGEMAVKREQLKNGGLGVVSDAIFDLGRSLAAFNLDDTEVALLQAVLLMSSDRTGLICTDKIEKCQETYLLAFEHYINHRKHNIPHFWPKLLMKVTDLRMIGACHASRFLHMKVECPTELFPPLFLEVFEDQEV
Procedure, shortened: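 HepG2 cells transiently transfected with frog TRa-GAL4 chimeric reporter units, dosed 24 hr with 3 nM 6-alpha-fluorotestosterone present; reporter mRNA quantified by RT-PCR, fluorescent labelling and capillary electrophoresis, gain of signal versus DMSO.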

[8] = test system: turtle Thyroid Hormone Receptor, alpha (TRa), gene 101949057; test: ATG_trTRa_XSP1: Attagene TRANS-FACTORIAL Multi-Species (XSP1) HepG2 Assay for turtle Thyroid Hormone Receptor, alpha (TRa) (AID 2283806)
Procedure, shortened: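 HepG2 cells transiently transfected with GAL4-UAS reporter units and chimeric receptor-Gal4 constructs, with 3 nM 6-alpha-fluorotestosterone present. Reporter mRNA was quantified 24 h after dosing by RT-PCR, 6-FAM labelling and capillary electrophoresis; gain of signal versus DMSO.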

[9] = biological target: zebrafish Thyroid Hormone Receptor alpha (TRa), thraa (gene 30670) (UniProt Q98867); test: ATG_zfTRa_XSP1: Attagene TRANS-FACTORIAL Multi-Species (XSP1) HepG2 Assay for zebrafish Thyroid Hormone Receptor alpha (TRa) (AID 2283807)
Chain of zebrafish Thyroid Hormone Receptor alpha (TRa), thraa (gene 30670) (Q98867 whole entry, looked up, the tested form may be a part): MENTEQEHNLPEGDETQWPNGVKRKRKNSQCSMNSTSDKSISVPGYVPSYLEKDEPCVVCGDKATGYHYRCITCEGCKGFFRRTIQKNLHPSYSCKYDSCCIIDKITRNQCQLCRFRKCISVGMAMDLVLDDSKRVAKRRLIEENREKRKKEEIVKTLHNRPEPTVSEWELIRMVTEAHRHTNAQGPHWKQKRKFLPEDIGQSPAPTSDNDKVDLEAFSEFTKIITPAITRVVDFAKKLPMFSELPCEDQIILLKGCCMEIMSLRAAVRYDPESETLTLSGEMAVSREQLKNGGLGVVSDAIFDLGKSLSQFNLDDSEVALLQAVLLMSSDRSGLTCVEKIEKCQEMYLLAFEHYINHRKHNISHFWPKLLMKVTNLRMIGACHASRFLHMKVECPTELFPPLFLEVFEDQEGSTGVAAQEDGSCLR
Procedure, shortened: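 HepG2 cells transiently transfected with GAL4-UAS reporter units including a zebrafish TRa–Gal4 chimera, dosed 24 h with 3 nM 6-alpha-fluorotestosterone present. Reporter mRNA quantified by RT-PCR and capillary electrophoresis; gain versus DMSO.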

[10] = biological target: zebrafish Thyroid Hormone Receptor beta (TRb), thrb (gene 30607) (UniProt Q9PVE4); test: ATG_zfTRb_XSP1: Attagene TRANS-FACTORIAL Multi-Species (XSP1) HepG2 Assay for zebrafish Thyroid Hormone Receptor beta (TRb) (AID 2283809)
Chain of zebrafish Thyroid Hormone Receptor beta (TRb), thrb (gene 30607) (Q9PVE4 whole entry, looked up, the tested form may be a part): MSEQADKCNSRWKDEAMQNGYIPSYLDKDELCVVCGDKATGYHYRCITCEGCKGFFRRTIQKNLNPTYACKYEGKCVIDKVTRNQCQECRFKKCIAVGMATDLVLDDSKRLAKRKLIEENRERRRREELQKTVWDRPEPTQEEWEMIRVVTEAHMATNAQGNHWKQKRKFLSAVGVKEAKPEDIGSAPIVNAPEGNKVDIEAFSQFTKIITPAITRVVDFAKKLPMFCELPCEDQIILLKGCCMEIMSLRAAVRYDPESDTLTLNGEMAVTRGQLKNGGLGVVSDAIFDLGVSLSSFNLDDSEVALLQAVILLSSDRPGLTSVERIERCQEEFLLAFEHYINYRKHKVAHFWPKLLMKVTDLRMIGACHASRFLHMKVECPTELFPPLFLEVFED
Procedure, shortened: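 HepG2 cells transiently transfected with multiplexed GAL4-UAS reporter units expressing chimeric zebrafish TRb–Gal4. Dosed 24 h with 3 nM 6-alpha-fluorotestosterone present; reporter mRNA measured by RT-PCR, HpaI digestion and capillary electrophoresis; gain of signal versus DMSO.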

O=C1O[C@H]([C@@H](O)CO)C(O)=C1O
outcome [1]: inactive

Cc1cc2c(cc1C(F)(F)F)N(C(=O)Nc1ccc(Oc3cccnc3C)nc1)CC2
AC50 [1]: 15.6 µM (active)

O=c1ccc2ccccc2o1
outcome [1]: inactive

CC1(C)NC(=O)N(c2ccc([N+](=O)[O-])c(C(F)(F)F)c2)C1=O
outcome [1]: inactive

O=C(Nc1ccc(Cl)cc1)Nc1ccc(Cl)c(Cl)c1
AC50 [1]: 18.7 µM (active)
outcome [2]: inactive
outcome [3]: inactive
AC50 [4]: 5.97 µM (active)

CC[C@H](NC(=O)c1cc(F)ccc1NS(=O)(=O)c1cccc2cccnc12)c1ccccc1
outcome [1]: inactive

CCCCCCCCOc1ccc(C(=O)c2ccccc2)c(O)c1
outcome [1]: inactive

CC/C(=C(/CC)c1ccc(O)cc1)c1ccc(O)cc1
AC50 [1]: 50 µM (active)
outcome [1]: inactive
outcome [5]: inactive
outcome [6]: inactive
outcome [7]: inactive
outcome [8]: inactive
outcome [9]: inactive
outcome [10]: inactive

Cc1cccc2ccccc12
outcome [1]: inactive

c1ccc2ccccc2c1
outcome [1]: inactive

Cc1ncc(CO)c(CO)c1O
outcome [1]: inactive

CCCCCc1ccc(N)cc1
AC50 [1]: 50 µM (active)
outcome [1]: inactive

CCCCCCCCCCCO
AC50 [1]: 50 µM (active)

CCCCCCCCN(C)CCCCCCCC
outcome [1]: inactive
outcome [2]: inactive
outcome [3]: inactive
outcome [4]: inactive

Clc1ccccc1C(c1ccccc1)(c1ccccc1)n1ccnc1
AC50 [1]: 27.6 µM (active)

CCN(CC)C(=O)c1cc(S(=O)(=O)Cc2ccccc2)c(N2CCC(c3ccccc3)CC2)cc1N(CC)CCN(C)C
AC50 [1]: 4.19 µM (active)

O=C(O)c1ccccc1-n1cc(C(=O)O)c(=O)c2cc(Nc3c(F)cc(F)cc3Cl)c(Cl)cc21
outcome [1]: inactive

O=c1[nH]sc2ccccc12
AC50 [1]: 14.9 µM (active)

— PubChem BioAssay (EPA / NIEHS)
